Reference: PubChem BioAssay (NCI)
Compounds without any hit were thinned out: in the full panel of roughly 83,000, 20% have a hit.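 48-hour exposure, single concentration, 96-well plates; percent growth endpoint where 0 means no net growth. Active: below 10.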 The source made the active and inactive calls.

Columns and labels:
Assay in all cases: NCI-60 one-dose screen, 48 h (100 = growth as untreated, 0 = no growth, -100 = all killed)
Conditions in all cases: 10 µM unless noted
RPMI-8226 leukemia = test system: RPMI-8226 leukemia
OVCAR-8 ovarian = test system: OVCAR-8 ovarian
OVCAR-5 ovarian = test system: OVCAR-5 ovarian
OVCAR-4 ovarian = test system: OVCAR-4 ovarian
SK-OV-3 ovarian = test system: SK-OV-3 ovarian
IGROV1 ovarian = test system: IGROV1 ovarian
OVCAR-3 ovarian = test system: OVCAR-3 ovarian
HS 578T breast = test system: HS 578T breast
NCI/ADR-RES ovarian = test system: NCI/ADR-RES ovarian

Measured: growth

C=C(CNCCc1ccc(O)cc1)[C@@H]1CC[C@]2(COC3CCCCO3)CC[C@]3(C)[C@H](CC[C@@H]4[C@@]5(C)CCC(NCCO)C(C)(C)[C@@H]5CC[C@]43C)[C@@H]12 (some centres not stated)
active: RPMI-8226 leukemia -56.8% | OVCAR-8 ovarian -85.1% | OVCAR-5 ovarian -93.1% | OVCAR-4 ovarian -91.5% | SK-OV-3 ovarian -48.9% | IGROV1 ovarian -83.9% | OVCAR-3 ovarian -94.4% | HS 578T breast -51.5% | NCI/ADR-RES ovarian -79.3%

Cc1cc(N2CCCCC2)nc(N(CCNc2ccnc3cc(Cl)ccc23)Cc2ccccn2)n1
active: RPMI-8226 leukemia -14.7%
inactive: OVCAR-8 ovarian 52.8% | OVCAR-5 ovarian 68.2% | OVCAR-4 ovarian 41.6% | SK-OV-3 ovarian 60.5% | IGROV1 ovarian 31% | OVCAR-3 ovarian 56.8% | HS 578T breast 53.5% | NCI/ADR-RES ovarian 50.4%

COC(=O)c1ccc2oc(NC(=O)c3ccc(N4CCOCC4)c([N+](=O)[O-])c3)nc2c1
inactive: RPMI-8226 leukemia 93.3% | OVCAR-8 ovarian 99% | OVCAR-5 ovarian 92.8% | OVCAR-4 ovarian 91% | SK-OV-3 ovarian 89.8% | IGROV1 ovarian 99.9% | OVCAR-3 ovarian 107% | HS 578T breast 96.9% | NCI/ADR-RES ovarian 103%

C=C(CNCCc1ccc(O)cc1)[C@@H]1CC[C@]2(COC3CCCCO3)CC[C@]3(C)[C@H](CC[C@@H]4[C@@]5(C)CCC(N)C(C)(C)[C@@H]5CC[C@]43C)[C@@H]12 (some centres not stated)
active: RPMI-8226 leukemia -64.9% | OVCAR-8 ovarian -61.6% | OVCAR-5 ovarian -90.6% | OVCAR-4 ovarian -77.5% | SK-OV-3 ovarian -95.1% | IGROV1 ovarian -82.1% | OVCAR-3 ovarian -87% | HS 578T breast -49.5% | NCI/ADR-RES ovarian -67.1%

CCn1nc(C#Cc2c(C)ccc3c(Nc4ccc(Cl)cc4)nccc23)c2c(N)ncnc21
active: RPMI-8226 leukemia 2.72% | OVCAR-8 ovarian 7.01% | SK-OV-3 ovarian -3.61% | OVCAR-3 ovarian 7% | HS 578T breast 0.71%
inactive: OVCAR-5 ovarian 25.1% | OVCAR-4 ovarian 41.5% | IGROV1 ovarian 12.5% | NCI/ADR-RES ovarian 11.6%

C=C(C)[C@@H]1CC[C@]2(CO)CC[C@]3(C)[C@H](CC[C@@H]4[C@@]5(C)C=C(C#N)C(=O)C(C)(C)[C@@H]5CC[C@]43C)[C@@H]12
inactive: OVCAR-8 ovarian 22.2% | OVCAR-5 ovarian 36.3% | OVCAR-4 ovarian 26.9% | SK-OV-3 ovarian 37.9% | IGROV1 ovarian 24.1% | HS 578T breast 29.3% | NCI/ADR-RES ovarian 13.1%
active: RPMI-8226 leukemia -20.9% | OVCAR-3 ovarian -49.2%

Cc1ccc(S(=O)(=O)Nc2sccc2-c2nc(-c3ccccc3)no2)cc1
inactive: RPMI-8226 leukemia 84.2% | OVCAR-8 ovarian 89.4% | OVCAR-5 ovarian 85.8% | OVCAR-4 ovarian 95.1% | SK-OV-3 ovarian 89.1% | IGROV1 ovarian 87.9% | OVCAR-3 ovarian 92.2% | HS 578T breast 97% | NCI/ADR-RES ovarian 99.2%

COc1ccc(Nc2ncc(Br)c(NCCCNC(=O)C3CCC3)n2)cc1
inactive: RPMI-8226 leukemia 40.1% | OVCAR-8 ovarian 28.6% | OVCAR-5 ovarian 31.1% | SK-OV-3 ovarian 10.6% | IGROV1 ovarian 14.5% | OVCAR-3 ovarian 31.6% | NCI/ADR-RES ovarian 47.4%
active: OVCAR-4 ovarian -0.243% | HS 578T breast -15.7%
